hgDAF-12 ag = agonists of H. glycines DAF-12 nuclear receptor; HEK293 GAL4-hgDAF12 UAS-luciferase reporter, agonist luminescence; normalized to butyrate control; activation, % at 6.8 µM; actives 1.8% (n = 370,000);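 active = activation above a cutoff set at the mean of all screened compounds plus 3 SD, cut at about 10% in these data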;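 also: 0% = DMSO wells and 100% = sodium butyrate wells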
ssDAF12 agonist = activates DAF-12 receptor from parasite S. stercoralis; actives 1% (n = 370,000); activation, % at 6.8 µM; HEK293 ssDAF-12/GRIP1 lit1-tk-luc reporter, luminescence; % of 3 µM dafachronic acid response;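 active = activation above the mean over all tested compounds plus 3 SD, cut at about 0.9% in these data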;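 also: 0% = DMSO-only wells and 100% = 3 µM delta7-dafachronic acid wells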
DAX1 inh-1 = DAX1 (NR0B1) inhibition, primary screen. HEK293T StAR-luciferase reporter, SF-1/DAX-1 repression relief. inhibition, % at 6.8 µM. actives 1.1% (n = 370,000);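 active = inhibition above the mean over all tested compounds plus 3 SD, cut at about 3.6% in these data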;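 also: 0% = DAX-1 cells with DMSO and 100% = cells lacking DAX-1 with DMSO; higher inhibition means more luminescence from relief of DAX-1 repression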
hcDAF12 agonist = activators of H. contortus DAF-12 nuclear receptor; HEK293 hcDAF-12 lit1-tk-luc reporter, luminescence; 0% DMSO, 100% Δ7-dafachronic acid; activation, % at 6.8 µM; actives 1.4% (n = 370,000); AID 652067;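 active = activation above the mean of all tested compounds plus 3 SD, cut at about 5.5% in these data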;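 also: 100% = response to 3 µM Δ7-dafachronic acid high control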
DAX1 inh-2 = inhibitors of human orphan nuclear receptor DAX1 (NR0B1). P51843. HEK293 Gal4-DAX1 luciferase reporter, luminescence. inhibition, % at 6.75 µM. actives 0.99% (n = 340,000). AID 504766;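 active = inhibition above the mean over all tested compounds plus 3 SD, cut at about 4.2% in these data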;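 also: 0% = DAX1-transfected cells with DMSO and 100% = empty-vector control cells with DMSO; inhibition shows as a rise in luminescence from relieved DAX1 repression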
FXN GAA850 act = increases GAA850 frataxin promoter reporter activity. HEK293 lucGAA850 FXN promoter luciferase reporter, 24 h; percent of 10 µM SAHA response. activation, % at 6 µM. actives 0.56% (n = 360,000). AID 540364;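 active = activation above the average of all compounds screened plus 3 SD, cutoff fixed separately per campaign, cut at about 7.5% in these data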;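 also: 0% = DMSO wells and 100% = 10 µM SAHA wells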
DAX1 conf = NR0B1 (human) inhibition, confirmation; shares compounds with DAX1 inh-1; HEK293T StAR-promoter luciferase reporter, SF-1/DAX-1 repression; AID 652134; inhibition, % at 6.8 µM; actives 87% (n = 2,400);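 active = inhibition above the average of every tested compound plus 3 SD, cut at about 3.8% in these data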;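 also: 0% = DAX-1 cells with DMSO and 100% = no DAX-1 control cells with DMSO; active compounds raise luminescence by relieving repression of the StAR reporter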
Target sequence (P51843 whole entry, looked up): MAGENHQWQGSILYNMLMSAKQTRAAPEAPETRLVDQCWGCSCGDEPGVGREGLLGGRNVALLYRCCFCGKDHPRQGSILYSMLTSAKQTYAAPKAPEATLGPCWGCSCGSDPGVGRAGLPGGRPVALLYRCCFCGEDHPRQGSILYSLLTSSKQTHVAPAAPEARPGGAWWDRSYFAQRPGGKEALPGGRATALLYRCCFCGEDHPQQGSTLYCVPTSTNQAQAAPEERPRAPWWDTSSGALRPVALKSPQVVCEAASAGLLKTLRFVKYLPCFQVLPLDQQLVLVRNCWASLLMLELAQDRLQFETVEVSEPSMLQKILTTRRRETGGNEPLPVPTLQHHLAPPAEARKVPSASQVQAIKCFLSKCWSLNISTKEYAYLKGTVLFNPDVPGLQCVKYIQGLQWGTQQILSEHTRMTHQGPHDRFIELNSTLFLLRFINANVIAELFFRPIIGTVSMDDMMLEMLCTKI
SF1 AF2mut Luc = nonselective inhibitor or artifact in SF-1 mutant DAX1 counter-screen. shares compounds with DAX1 inh-1. HEK293 StAR-luciferase, SF-1 AF2 mutant, luminescence. inhibition, % at 6.8 µM. actives 78% (n = 2,400). AID 652136;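 active = inhibition above the mean of all tested compounds plus 3 SD, cut at about 3% in these data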;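 also: 0% = DAX-1 transfected cells with DMSO and 100% = cells without DAX-1 with DMSO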
* = called active by the depositor; . = no result given; ! = not active in a repeat. Hits are enriched below; roughly 4.5% of the tested compounds scored in any of these assays.

SMILES | hgDAF-12 ag | ssDAF12 agonist | DAX1 inh-1 | hcDAF12 agonist | DAX1 inh-2 | FXN GAA850 act | DAX1 conf | SF1 AF2mut Luc
COc1ccc(C(=O)OCCN2CCN(C3CN(Cc4cn(Cc5cccc(C)c5)nn4)S(=O)(=O)C3)CC2)cc1OC (stereo unspecified) | -2 | -2 | -4 | -5 | . | . | . | .
CCC1(O)CC2CN(CCc3c([nH]c4ccccc34)C(C(=O)OC)(c3cc4c(cc3OC)N(C=O)C3C(O)(C(=O)OC)C(OC(C)=O)C5(CC)C=CCN6CCC43C65)C2)C1 (stereo unspecified) | -7 | 0 | 5.2* | 2 | 2 | -3 | 21* | -6
O=C(Nc1ccc(F)c(C(F)(F)F)c1)Nc1nnc(-c2ccncc2)s1 | 4 | -1 | . | -2 | . | . | . | .
O=C(CNC(=O)N1CC(=O)Nc2ccccc21)NCc1ccc(F)cc1 | 5 | -1 | 2 | 0 | 1 | 1 | . | .
Cc1ccc2nc(-c3ccccc3)cc(C(=O)NCC3CCCO3)c2c1 (stereo unspecified) | 2 | -1 | 0 | 0 | . | -1 | . | .
c1ccc(-c2nccc3ccccc23)cc1 | 0 | -1 | 0 | 0 | -3 | -1 | . | .
CC1CCN(C(=O)CNC(=O)c2ccc(Br)o2)CC1 | 9 | 0 | 4.9* | 5 | 2 | 4 | 3 | 2
Cn1ccc2c(-c3ccc(C(N)=O)cc3)cc3c(c21)C1CCC3O1 (stereo unspecified) | -4 | -1 | 4.6* | 0 | . | . | 1 | 0
CC(C)NC(=S)N/N=C/C1=CCC2CC1C2(C)C (stereo unspecified) | 1 | -2 | -1 | -3 | -1 | 1 | . | .
COc1cccc(CNC(=O)c2cccc(S(=O)(=O)N3CCN(Cc4ccccc4)CC3)c2)c1 | 0 | -1 | 1 | 1 | 0 | 1 | . | .
O=C(c1ccc(-c2ccccc2Cl)o1)N1CCCCCCC1 | 11* | 0 | 5.4* | 2 | 4 | 6 | 8.4* | 6.1*
COC(=O)[C@]12C[C@H](CC(=O)N3CCN(C(=O)C4CC4)CC3)C(=O)N(Cc3ccc(Cl)cc3Cl)C1=C[C@H](C(C)C)O[C@@H]2C1CC1 | -1 | -2 | -2 | -3 | . | . | . | .
O=C(O)c1ccccc1C=NN=C1c2ccccc2-c2ccccc21 | 1 | 0 | 0 | 2 | 1 | 4 | . | .
CCc1ccc(C(=O)Nc2nc(C)cs2)s1 | 11* | 0 | 16* | 4 | -1 | -2 | 9.9* | 6.1*
O=C(CCNC(=O)N1CC(=O)Nc2ccccc21)NCc1ccc(F)cc1 | 6 | -1 | 6.0* | -1 | 1 | -1 | 5.3* | 3.3*
Cc1cc(OCC(C)CN2CCC(C(O)(c3ccccc3)c3ccccc3)CC2)ccc1Br (stereo unspecified) | 3 | -2 | -1 | -3 | . | . | . | .
Cc1ccc2nc(SC(C)C(=O)N3CCOCC3)[nH]c2c1 (stereo unspecified) | 11* | -1 | 7.3* | 4 | 2 | 4 | 6.2* | 5.0*
CCOc1cc(/C=N/NC(=O)c2ccncc2)ccc1OC(=O)c1ccccc1 | 3 | -1 | -1 | -1 | 1 | 0 | . | .
COc1ccc(-c2cn3cc(C)ccc3n2)cc1F | 10 | 0 | 4.8* | 5.6* | -2 | 2 | 12* | 1
Cc1ccc(O)c(N=Nc2ccccc2)n1 | 12* | 0 | 5.6* | 4 | 1 | 0 | 10* | 6.5*
CC1CCC(NC(=O)c2cc(Cl)nc3ccccc23)CC1 (stereo unspecified) | -1 | 0 | 4.6* | 3 | 0 | 4 | 6.0* | 4.3*
COc1ccccc1N=Cc1nc(-c2ccccc2)oc1OC(C)=O | 1 | 0 | 0 | 3 | 2 | 0 | . | .
COC(=O)c1ccc2nc(-c3cccc(N)c3)cn2c1 | 5 | -1 | 5.6* | 4 | -2 | -6 | 5.3* | 2
CCOC(=O)CC(=O)CSc1nc2c(cc1C#N)CCC2 | -2 | -1 | 0 | -1 | 1 | -1 | . | .
